Screening data deposited in PubChem by Bradner/Qi Labs at DFCI.
CBX7 inh – CBX7 inhibition, primary AlphaScreen | O95931 | AlphaScreen His6-CBX7 / biotin-H3K27me3 peptide binding; active compounds read low | normalised signal (fraction of DMSO) (test concentration not listed) | 66,000 tested, 1.1% active | AID 1224903; in the data active means normalised signal below about 0.5
Target sequence (O95931 whole entry, looked up): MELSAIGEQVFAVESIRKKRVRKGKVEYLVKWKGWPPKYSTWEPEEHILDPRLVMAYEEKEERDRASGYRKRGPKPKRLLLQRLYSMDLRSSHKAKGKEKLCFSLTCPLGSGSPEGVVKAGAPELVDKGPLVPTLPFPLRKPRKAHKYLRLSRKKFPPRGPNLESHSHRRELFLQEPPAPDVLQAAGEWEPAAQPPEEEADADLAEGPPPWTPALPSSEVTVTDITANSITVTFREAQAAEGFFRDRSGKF
A number is an active result; . = inactive; ! = not active in a repeat. Shown is part of a subset that was picked to be rich in hits.

SMILES	CBX7 inh
COc1ccc(OCc2nc(-c3ccc(Br)cc3)no2)cc1	.
Cc1ccc(-c2n[nH]c(=O)c3ccccc23)cc1S(=O)(=O)N1CCN(C)CC1	.
Cc1ccccc1NC(=O)C1c2ccccc2C(=O)N2CCc3ccccc3C12 (stereo not given)	.
Cc1ccc(-c2nnc(Nc3ccc(F)cc3)c3ccccc23)cc1S(=O)(=O)NCc1ccccn1	.
COc1ccc(-c2c(C)nn3c(NCc4ccccn4)cc(C)nc23)cc1OC	0.39
CN1CCN(CCCNC(=O)C2c3ccccc3C(=O)N3CCc4ccccc4C23)CC1 (stereo not given)	.
Cn1cnc2cc(NCc3ccc(Br)cc3)ccc21	.
N#Cc1nc(COc2ccc(Cl)cc2)oc1NCc1cccnc1	.
CCOc1ccc(NCC(O)Cn2c(C)c(C)c3ccccc32)cc1 (stereo not given)	0.432
CCN(Cc1ccccc1)S(=O)(=O)c1ccc2c(c1)CCN2C(=O)C1CC1	.
COc1ccccc1C(=O)Nc1nc2ccccc2n1CCOc1ccccc1	.
COc1cccc(C2=NOC(C(=O)N3CCOCC3)C2)c1OC (stereo not given)	.
O=C(Nc1nc(SCc2ccccc2Cl)ns1)c1ncn[nH]1	0.0529
Cc1ccc(Cl)cc1NC(=O)CCc1c(C)nc2cc(-c3cccc(F)c3)nn2c1C	.
O=C(Nc1ccc(F)cc1)c1cc2cc(Br)ccc2oc1=O	.
COc1cccc(N2CCN(C(=O)C3CCN(S(=O)(=O)c4cccc5cccnc45)CC3)CC2)c1	.
COc1cccc(-c2nc(-c3ccccc3)c(-c3cccs3)[nH]2)c1	.
CCc1ccc2oc(-c3ccc(NC(=O)c4ncn[nH]4)cc3)nc2c1	0
CCOc1cc2c(cc1OCC)C1C(C(=O)Nc3ccccc3CC)c3ccccc3C(=O)N1CC2 (stereo not given)	.
COC(=O)c1c[nH]n2c(NC3CCC(C)CC3)c(-c3ccc(Cl)cc3)nc12 (stereo not given)	0.33
O=C(Nc1ccc2oc(-c3cccnc3)nc2c1)c1ccc(-c2ccc(F)cc2)o1	.
O=C1c2ccc([N+](=O)[O-])cc2C(=O)N1c1ccc2nc(-c3ccccc3)[nH]c2c1	.
CCOC(=O)c1cnc2ccc(OCC)cc2c1N1CCN(Cc2ccccc2)CC1	0.5
Cc1cccc(-c2nc(CN3CCCC(C(=O)NC4CCC(C)CC4)C3)c(C)o2)c1 (stereo not given)	.
COc1ccc(NCC(O)Cn2c(C)c(C)c3ccccc32)c(OC)c1 (stereo not given)	.
SMILES	CBX7 inh
COc1cc(Cl)c(C)cc1NC(=O)CCc1nc(-c2ccc(C)cc2)no1	.
CCOc1ccc(-c2cc(C(=O)NCCN(CC)c3ccccc3)c3ccccc3n2)cc1	.
Cc1cc(C)c(NC(=O)CSc2nccn2-c2cccc(Cl)c2)c(C)c1	.
COc1ccc(CN2CC(C(=O)NCc3ccccn3)CC2=O)cc1 (stereo not given)	0.37
CCCCn1c(=N)n(CC(O)COc2cccc(C)c2)c2ccccc21 (stereo not given)	.
CCN1CCN(c2cc(=O)n(-c3ccccc3Cl)c(=O)[nH]2)CC1	.
C=CCn1c(SCc2ccncc2)nc2cc(C(=O)NCC3CCCO3)ccc2c1=O (stereo not given)	.
Nc1c(-c2nc(-c3ccc(Br)cc3)cs2)c2ccccn2c1C(=O)c1ccccc1	.
Fc1ccc(Nc2c(-c3ccccc3)nc3ccccn23)cc1	.
CC(=O)N1CCc2cc(S(=O)(=O)NC(CC(C)C)C(=O)NCc3ccc4c(c3)OCO4)ccc21 (stereo not given)	.
CC(C)(C)c1ccc(C(=O)Nc2ncc(Cc3ccccc3)s2)cc1	.
O=[N+]([O-])c1ccc(-c2cn(-c3ccccc3NCc3ccccc3)cn2)o1	0.48
Cc1onc(-c2ccccc2Cl)c1C(=O)Nc1nc2ccccc2s1	.
Cc1ccccc1OCc1nc(C#N)c(N2CCCCCC2)o1	0.47
Cc1ccc(CNC(=O)c2cc3oc(C)cc3n2Cc2ccc(Cl)cc2)cc1	.
Cc1nnc(Nc2ccc(O)cc2)c2ccccc12	.
Cc1ccc(Cl)c(OCC(O)Cn2cnc3ccccc32)c1 (stereo not given)	.
Cc1c(C(=O)NCCC(C)C)oc2ccc(S(=O)(=O)N3CCC4(CC3)OCCO4)cc12	.
Cc1ccc2[nH]c3c(c2c1)CCCC3NCc1ccc(Cl)cc1 (stereo not given)	0.49
CN(C)S(=O)(=O)c1ccc(C(=O)Nc2nnc(-c3ccc(Cl)s3)o2)cc1	0.221
Cc1ccc(Nc2c(-c3ccccc3)nc3cc(C)ccn23)cc1	.
COc1ccc(CCNC(=O)c2c(-c3ccccc3Cl)noc2C)cc1OC	.
CN1C(=O)C(O)(CC(=O)c2cccc(N3C(=O)C4CCCCC4C3=O)c2)c2ccccc21 (stereo not given)	.
Cc1ccccc1Nc1cc(C(=O)NCc2ccc3c(c2)OCO3)c2ccccc2n1	.
COc1ccccc1N1CCN(c2nc(C)nc3sc4c(c23)CCC4)CC1	.
SMILES	CBX7 inh
O=C(CN1CCCCC1)Nc1c2c(nc3ccccc13)CCCC2	.
Cc1cccc(-c2nnc(NC(=O)c3ccc(Cl)cc3)o2)c1	.
COc1ccccc1CNC(=O)c1ccc2c(c1)ncn2-c1ccc(C)c(Cl)c1	.
CC(=O)N1CCc2cc(S(=O)(=O)N3CCN(c4ccccc4F)CC3)ccc21	.
O=C(CCc1nc(-c2ccccc2F)no1)Nc1ccc(F)cc1	.
CCc1ccc(NC(=O)c2noc3c2CCc2cc(OC)ccc2-3)cc1	.
COc1ccc(Nc2c(-c3ccccn3)nc3ccc(Cl)cn23)cc1	.
N#Cc1nc(COc2ccccc2Cl)oc1NCCCn1ccnc1	0
COc1ccc(CN(C)CCc2ccccn2)cc1OC	0.469
COc1ccc(-c2noc(-c3ccc(OC)c(OC)c3)n2)cc1	.
Cc1oc(-c2ccc(Cl)cc2)nc1C(=O)NC1CCCC(C)C1C (stereo not given)	.
Clc1ccc(-c2csc(Nc3ccccc3)n2)cc1Cl	.
COc1ccccc1-n1cnc2cc(NCc3ccc(C(C)C)cc3)ccc21	0.2
CCc1ccc(C(=O)CC2(O)C(=O)Nc3ccc(CC)cc32)cc1 (stereo not given)	.
Cc1ccc(NC(=O)c2ccccc2O)nc1	.
O=C(CN1C(=O)CSc2cc(S(=O)(=O)N3CCCCCC3)ccc21)NCCC1=CCCCC1	.
COc1cccc(OC)c1C(=O)Nc1cccc(-c2nc3cc(C)ccc3o2)c1	.
O=C1CCCc2c1cc(C(=O)Nc1ccccc1F)c(=O)n2-c1ccccc1	.
Cc1cc(NC(=O)CSc2nc(NCc3ccc(Cl)cc3)c3ccccc3n2)no1	.
COc1ccc(C(=O)Nc2nnc(-c3ccccc3)o2)cc1OC	.
CN(C)CCCN1C(=O)CCn2c(-c3ccccc3)c(-c3ccccc3)c3cccc1c32	0.49
Cc1c(C)n(CC(O)CN2CCCCCC2)c2ccccc12 (stereo not given)	.
Cc1ccc(NC(=O)CSc2nccn2-c2ccccc2)cc1Cl	.
CCc1ccc2c(c1)c(=O)c(S(=O)(=O)c1ccc(C)cc1)cn2CC(=O)Nc1ccc(C)cc1	.
Cc1cccc(C)c1Nc1c(-c2ccccc2F)nc2cccc(C)n12	.
O=C(c1ccc(C#Cc2ccccc2)o1)N1CCN(c2ccccn2)CC1	0.448
CC(=O)Nc1nc(C)c(-c2csc(Nc3ccc(O)cc3)n2)s1	.
O=C(Nc1cc(-c2nc3ccccc3s2)ccc1Cl)c1ncn[nH]1	.
COc1ccc(-c2c(C)nn3c(NCc4ccc(F)cc4)cc(C)nc23)cc1OC	.
